This is an account of results in PubChem BioAssay (Tox21).

Activity calls are given as the source filed them. The call rests on the fitted dose curve; in most records, active means well fitted curve in the direction sought with a large enough effect in the repeat runs; inconclusive means weak or mixed curves; inactive means flat fitted curve, though single readings scatter.

A short description of the assay: qHTS assay to test for compound auto fluorescence at 590 nm (red) in HepG2 cells (AID 720674). The conditions noted are these: HepG2 autofluorescence, red 540/590 nm, 1 h; series mostly up to 91.3 µM. From the text:
U.S. Tox21 Program National Center for Advancing Translational Sciences [NCATS] NIH Chemical Genomics Center [NCGC] U.S. Environmental Protection Agency [EPA] National Institutes of Environmental Health Sciences [NIEHS] National Toxicology Program [NTP] U.S. Food and Drug Administration [FDA] Tox21 Assay Overview: Compound auto fluorescence often interferes with screening of the compound library against various biological targets and signaling pathways. Some of these compounds may have fluorophoric properties. Such properties may interfere with the assay outputs resulting in false positives and/or negatives. To decrease such complications and ensure the compound activities are relevant in terms of biological response, the Tox21 10K compound library was screened for auto fluorescence. From the fluorophores used as reporter signals in our screening assays, the auto fluorescence equivalencies of compounds against three fluorophores have been evaluated: Triamterene, Fluorescein and Rose Bengal sodium for blue, green and red fluorescence, respectively. The fluorescence intensities were measured using Excitation/Emission wavelengths at 405/460nm, 485/535nm and 540/590nm for blue, green and red labels, respectively. This assay includes the red fluorescence data.
Tox21 Assay Protocol Summary: 2,000 HepG2 cells in 5 uL of culture medium (MEM containing 10% FBS) per well were dispensed into black wall/clear bottom 1536-well plates using a Multidrop Combi Dispenser (ThermoFisher Scientific, Waltham, MA). The assay plates were incubated overnight at 37 C to allow cell attachment to the well bottom, followed by the transfer of 23 nL compound or DMSO vehicle by a pintool work station (Kalypsys , San Diego, CA). After the assay plates were incubated for 1 hr at 37 C and 5% CO2, fluorescence intensities in the assay plates were measured by an Envision (PerkinElmer, Shelton, CT) plate reader using three labels for measuring blue, green and red fluorescence at […] 460, 535 and 590 nm respectively.
In general terms: Quantitative high-throughput screening tests each substance at several concentrations.
For `CN(C)[C@@H]1C(=O)C(C(N)=O)=C(O)[C@@]2(O)C(=O)C3=C(O)c4c(O)cccc4[C@@](C)(O)[C@H]3[C@H](O)[C@@H]12`, the outcome was inactive. The entry for `O=c1[nH]c(=O)n(Cl)c(=O)n1Cl` is “inactive”. Regarding `OCCOc1ccccc1`, the molecule was called inactive. In the case of `COc1ccc(N)cc1`, the molecule was classed as inactive. For the molecule `O=C(O)C(Cl)(Cl)Cl`, the call was inactive. The entry for `Oc1ccccc1-c1ccccc1` is “inactive”; for `CCOP(=S)(OCC)Oc1ccc2c(C)c(Cl)c(=O)oc2c1` it is “inactive”; for `CCCC[n+]1cccc(C)c1` it is “inactive”. The entry for `O=C(O)C(Cl)Cl` is “inactive”. The entry for `O=[N+]([O-])O` is “inactive”. Turning to `CCCCCC[n+]1ccccc1`, the call was inactive.

As for `CCCn1cc[n+](C)c1`, the molecule was called inactive.

As to `CCCCCCn1cc[n+](C)c1`, the result was inactive. As to `Nc1ccc(Cl)cc1`, the molecule was classed as inactive. The entry for `Cc1cc(Cl)ccc1N` is “inactive”; for `CNC` it is “inactive”. On to `COCC(=O)N(c1c(C)cccc1C)C(C)C(=O)OC` (stereo not given), for which the outcome was inactive.

For `CC[N+](CC)(CC)CC`, the molecule was classed as inactive.

For the molecule `Nc1ccc(-c2ccc(N)c(Cl)c2)cc1Cl`, the result was inactive. `CCCCn1cc[n+](C)c1C`: the molecule was classed as inactive. The entry for `CCC[N+]1(C)CCCC1` is “inactive”; for `COP(=O)(OC)OC=C(Cl)Cl` it is “inactive”; for `CCCCCCCCCCn1cc[n+](C)c1` it is “inactive”. For `CCCCCCCCCCCCOS(=O)(=O)O`, the call was inactive. Then `CCNc1nc(Cl)nc(NCC)n1`, with “inactive”; and `CCCCCCCCCCCCCC[P+](CCCCCC)(CCCCCC)CCCCCC`, with “inactive”; and `CCCCn1cc[n+](C)c1`, with “inactive”. For the molecule `O=C(O)c1nc(Cl)ccc1Cl`, the result was inactive. Turning to `CCn1cc[n+](C)c1C`, the outcome was inactive.

As for `O=C(O)CC(O)(CC(=O)O)C(=O)O`, the molecule was called inactive.

For the molecule `CC(=O)O`, the call was inactive. For the molecule `O=C(O)CCl`, the molecule was classed as inactive. Consider `O=C(O)COc1ccc(Cl)cc1Cl`, for which the call was inactive. The entry for `C=CCOC(Cn1ccnc1)c1ccc(Cl)cc1Cl` (stereo not given) is “inactive”; for `O=[N+]([O-])c1ccccc1O` it is “inactive”. Consider `CCC[N+]1(C)CCCCC1`, for which the outcome was inactive.

Turning to `CCCCCCCCCCCCn1cc[n+](C)c1`, the result was inactive. Then `CC[n+]1ccccc1`, with “inactive”; and `Oc1cccc2cccnc12`, with “inactive”; and `CCCCCCCCn1cc[n+](C)c1`, with “inactive”.
